Source: PubChem BioAssay
G9a inh = qHTS Assay for Inhibitors of Histone Lysine Methyltransferase G9a; actives 8.8% (n = 350,000); Potency, µM (top dose mostly 102 µM), without a hit: top-dose activity, negative = inhibition, actives largely listed as inhibitors; Histone-lysine N-methyltransferase EHMT2 (Homo sapiens), Q96KQ7; G9a H3K9 monomethylation, AlphaScreen, 2 h; further: on the % scale 0 is the no-effect control and ±100 the full control effect; nearly all actives have a fitted effect of over 75% in size
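Readings reflect AlphaScreen signal from monomethyl-H3K9 antibody detection. HMT at 20 nM; substrate b-H3K9 500 nM; cofactor SAM 20 uM; 2 h RT reaction; compounds tested as titrations in qHTS with 15 min preincubation.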
L3MBTL1 inh = qHTS Assay for the Inhibitors of L3MBTL1 | Potency, µM (top dose mostly 57.1 µM), without a hit: at the highest dose activity, negative = inhibition, most hits filed as inhibitors | actives 0.66% (n = 230,000) | AlphaScreen L3MBTL1–H3K9me1 peptide binding; further: on the % scale 0 is the no-effect control and ±100 the full control effect; nearly all actives have a fitted effect of over 60% in size
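First, the protein-peptide complex forms for 30 min at room temperature (L3MBTL1 50 nM, biotinylated H3K9me1 peptide 75 nM). Next, compounds are pin-transferred and incubated 30 min. Finally, AlphaScreen beads are added and read after 30 min.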
HP1b chromo inh = HTS for Inhibitors of HP1-beta Chromodomain Interactions with Methylated Histone Tails; Chromobox protein homolog 1 (Homo sapiens), P83916; AlphaScreen HP1-beta / biotin-H3K9me3 peptide binding; Potency, µM (doses to about 114 µM), inactives show top-dose activity change, negative = inhibition, actives largely listed as inhibitors; actives 0.56% (n = 390,000); further: nearly all actives have a fitted effect of over 70% in size
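HP1-beta protein (50 nM final) preincubated 30 min at room temperature with biotinylated H3(1-18)K9me3 peptide (50 nM) in PBS pH 7.4, 0.01% Tween-20, then compound added for 30 min. AlphaScreen streptavidin donor/nickel chelate acceptor beads (10 ug/mL final), 30 min dark, luminescence read.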
JMJD2A Tudor = qHTS Assay for Inhibitors of JMJD2A-Tudor Domain; Lysine-specific demethylase 4A (Homo sapiens), O75164; AID 504339, 2011; Potency, µM (highest dose often 114 µM), for inactives: top-dose activity change, negative = inhibition, hits mostly inhibitors; actives 4.4% (n = 390,000); AlphaScreen JMJD2A-Tudor / H3K4me3 peptide binding; further: on the % scale 0 is the no-effect control and ±100 the full control effect; nearly all actives have a fitted effect of over 50% in size
Target sequence (O75164 whole entry, looked up, the tested form may be a part): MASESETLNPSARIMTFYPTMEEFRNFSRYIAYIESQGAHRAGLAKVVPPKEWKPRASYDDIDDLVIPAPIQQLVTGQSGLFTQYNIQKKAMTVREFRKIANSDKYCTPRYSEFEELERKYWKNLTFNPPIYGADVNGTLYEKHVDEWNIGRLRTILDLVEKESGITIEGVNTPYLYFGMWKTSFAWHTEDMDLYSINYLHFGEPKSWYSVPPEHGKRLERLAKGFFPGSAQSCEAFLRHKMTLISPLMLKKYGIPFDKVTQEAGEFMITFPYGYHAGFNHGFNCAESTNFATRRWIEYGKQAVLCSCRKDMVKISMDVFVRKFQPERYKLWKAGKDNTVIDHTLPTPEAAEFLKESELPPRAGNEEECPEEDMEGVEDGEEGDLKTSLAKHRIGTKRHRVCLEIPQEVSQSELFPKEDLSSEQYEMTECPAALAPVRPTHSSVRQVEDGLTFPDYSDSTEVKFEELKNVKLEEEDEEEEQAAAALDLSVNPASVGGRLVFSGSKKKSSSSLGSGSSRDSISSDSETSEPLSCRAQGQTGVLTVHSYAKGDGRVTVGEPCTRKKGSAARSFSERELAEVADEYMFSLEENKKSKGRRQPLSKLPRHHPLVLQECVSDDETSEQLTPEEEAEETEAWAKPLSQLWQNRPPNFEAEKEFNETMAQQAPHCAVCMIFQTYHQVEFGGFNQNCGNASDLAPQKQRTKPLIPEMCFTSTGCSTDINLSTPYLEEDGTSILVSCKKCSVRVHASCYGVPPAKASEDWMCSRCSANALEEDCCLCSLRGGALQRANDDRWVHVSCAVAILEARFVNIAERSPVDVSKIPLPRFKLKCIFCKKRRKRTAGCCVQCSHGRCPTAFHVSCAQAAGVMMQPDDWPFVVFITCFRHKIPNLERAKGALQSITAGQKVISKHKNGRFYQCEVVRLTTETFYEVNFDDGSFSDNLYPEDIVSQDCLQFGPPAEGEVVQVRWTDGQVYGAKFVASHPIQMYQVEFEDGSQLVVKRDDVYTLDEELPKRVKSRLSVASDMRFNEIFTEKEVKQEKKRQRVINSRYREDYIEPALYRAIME
BAZ2B block = qHTS Assay for Inhibitors of BAZ2B; AlphaScreen BAZ2B-H3K14Ac peptide displacement; Potency, µM (top dose mostly 114 µM), for the others: top-dose activity change, negative = inhibition, usual class: inhibitors; AID 504333, 2011; actives 4.4% (n = 360,000); further: on the % scale 0 is the no-effect control and ±100 the full control effect; nearly all actives have a fitted effect of over 60% in size
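Compounds, titrated to a top concentration of 110 uM, were incubated 30 min at room temperature with preformed BAZ2B/acetyl-K14 H3 peptide complex (50 nM each). Proximity signal was measured by AlphaScreen after 20 min with beads.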
Sfp inh = qHTS Assay for Inhibitors of Bacillus subtilis Sfp phosphopantetheinyl transferase (PPTase). AID 1490, 2009. actives 3.5% (n = 310,000). 4'-phosphopantetheinyl transferase ffp (Bacillus subtilis), Q9F4F7. Biochemical Sfp PPTase activity, qHTS. Potency, µM, without a hit: largest response in the series, negative = inhibition, usual class: inhibitors;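 further: the enzyme is Sfp with the accession as filed and its product quenches rhodamine fluorescence; 0% = enzyme reaction without inhibitor and -100% = no enzyme wells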
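Fluorescence-quenching assay with 15 nM Sfp, 5 uM rhodamine-CoA and 12.5 uM BHQ-2-labelled ybbR peptide in pH 7.6 Hepes/MgCl2 buffer. Enzyme was pre-incubated with compound for 15 min at room temperature. Rate was taken from the 30-min fluorescence change (525/598 nm).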
* marks the source's active call; other numbers are inactive results; ! = a repeat was not active; [ ] = another dose, or the depositor's remark. An excerpt weighted towards active compounds, which were near 12% of everything screened. The call rests on the fitted dose curve; in most records, active means well fitted curve in the direction sought with a large enough effect; inconclusive means small, poorly fitted or top-dose-only effect, or another doubt; inactive means no such curve, though single readings can be large; an effect the other way counts as inactive or inconclusive. Potency means the concentration at half of the fitted maximal effect.

Results for Cc1ccc(-c2nnn(CC(=O)N(CCO)C(C(=O)NC3CCCCC3)c3ccncc3)n2)o1 (stereo not drawn) ?
G9a inh: 45µM*; L3MBTL1 inh: -1%; HP1b chromo inh: inconclusive; JMJD2A Tudor: -12%[11.4 µM]; BAZ2B block: -11%; Sfp inh: 2%

What do the screens show for `CNC(=O)c1ccc(NC(=O)CCNC(=O)Nc2ccccc2)cc1`?
G9a inh: 45µM*; L3MBTL1 inh: -6%; HP1b chromo inh: 38%; JMJD2A Tudor: -1%; BAZ2B block: -2%

How did NC(=S)N=Nc1ccc(NN=C(N)N)cc1 do in these assays?
G9a inh: inconclusive; HP1b chromo inh: 4µM*; JMJD2A Tudor: 11µM*; BAZ2B block: 40µM*; Sfp inh: 0.56µM*

How did Cc1noc(-c2ccccc2OCC(=O)Nc2ccccc2[N+](=O)[O-])n1 do in these assays?
G9a inh: inconclusive; HP1b chromo inh: 34%; JMJD2A Tudor: -25%; BAZ2B block: -24%

What do the screens show for `O=[N+]([O-])c1cccc(-c2cn3ccccc3n2)c1`?
G9a inh: 0%; L3MBTL1 inh: 0%; HP1b chromo inh: 32%; JMJD2A Tudor: 0%; BAZ2B block: -11%; Sfp inh: 3%

What do the screens show for `Cc1ccc(NC(=O)Cn2c(=O)n(Cc3nc(-c4ccccc4)no3)c(=O)c3cc4c(cc32)OCO4)cc1C`?
G9a inh: -6%[59 µM]; HP1b chromo inh: 57%; JMJD2A Tudor: 9%; BAZ2B block: -16%

How did COc1cc(OC)c2c(-c3cccc(-c4ccc(N(C)C)cc4)c3)cc(=O)oc2c1 do in these assays?
G9a inh: 8.9µM*; L3MBTL1 inh: inconclusive; HP1b chromo inh: inconclusive; JMJD2A Tudor: 10µM*; Sfp inh: -10%

What do the screens show for `COc1ccccc1NC(=O)C1=C(C)Nc2c(C(=O)Nc3ccc(C)cc3)cnn2C1c1cccc(OC)c1OC` (stereo not drawn)?
G9a inh: 1%[59 µM]; HP1b chromo inh: 8%; JMJD2A Tudor: -23%; BAZ2B block: 0%[57.1 µM]

What do the screens show for `CCOc1ccc(NC(=O)Cn2nc(CC)n3c(cc4sccc43)c2=O)cc1`?
G9a inh: -20%[59 µM]; HP1b chromo inh: 24%; JMJD2A Tudor: -4%; BAZ2B block: -5%

Results for C=CCC1CCCC(=O)N2CC[C@H](O)C12 (stereo partly drawn) ?
G9a inh: 79µM*!; L3MBTL1 inh: -12%; HP1b chromo inh: 9%; JMJD2A Tudor: -25%; BAZ2B block: -5%; Sfp inh: 22%

What do the screens show for `COc1cccc(NC(=O)CN2CCSc3ccccc32)c1`?
G9a inh: 22µM*; HP1b chromo inh: 3%; JMJD2A Tudor: -33%; BAZ2B block: inconclusive; Sfp inh: 63µM*

What do the screens show for `COCCNCCCOc1ccc(Br)cc1Cl`?
G9a inh: 10µM*; L3MBTL1 inh: 3%; HP1b chromo inh: inconclusive; JMJD2A Tudor: 3.2µM*; BAZ2B block: inconclusive; Sfp inh: 6%

How did CCOCCCn1c(SCC(=O)Nc2oc(C)c3c(C)n[nH]c(=O)c23)nnc1-c1ccncc1 do in these assays?
G9a inh: 35µM*; L3MBTL1 inh: 3%; HP1b chromo inh: 11%; JMJD2A Tudor: -20%; BAZ2B block: 3%

Results for O=C(Cc1ccccc1)N/N=C/c1ccc(OC(=O)/C=C\c2ccco2)cc1 ?
G9a inh: inconclusive; L3MBTL1 inh: 15%[11.4 µM]; HP1b chromo inh: 21%; JMJD2A Tudor: 0%; BAZ2B block: -1%; Sfp inh: 9%

Results for O=C(C1CC1)N1CCN(c2nc3ccc(F)cc3s2)CC1 ?
G9a inh: -2%[59 µM]; HP1b chromo inh: 23%; JMJD2A Tudor: -7%; BAZ2B block: -2%

Results for Fc1ccccc1-n1ncc2c1ncn1nc(-c3ccccc3Cl)nc21 ?
G9a inh: 3%[59 µM]; HP1b chromo inh: 7%; JMJD2A Tudor: -14%; BAZ2B block: 1%

Results for CCS(=O)(=O)NCC(c1cccnc1)N1CCN(c2ccccc2OC)CC1 (stereo not drawn) ?
G9a inh: inconclusive; L3MBTL1 inh: 2%; HP1b chromo inh: 45%; JMJD2A Tudor: -15%; BAZ2B block: 1%; Sfp inh: 14%

What do the screens show for `CCCOc1ccc(C2c3c(-c4ccccc4O)n[nH]c3C(=O)N2Cc2ccncc2)cc1OCC` (stereo not drawn)?
G9a inh: 0%[59 µM]; HP1b chromo inh: 53%; JMJD2A Tudor: -19%; BAZ2B block: -11%

Results for CC(C)CNC(=O)C1=CC(c2ccc3c(c2)OCO3)=NS(=O)(=O)N1C ?
G9a inh: inconclusive; HP1b chromo inh: 45%; JMJD2A Tudor: -6%; BAZ2B block: 2%

Results for CCC(C)(C)n1nnnc1C(c1ccc(OC)c(OC)c1)N1CCN(c2ccc(OC)cc2)CC1 (stereo not drawn) ?
G9a inh: 11µM*; L3MBTL1 inh: -6%; HP1b chromo inh: -19%; JMJD2A Tudor: 28µM*; BAZ2B block: 50µM*; Sfp inh: 18%

What do the screens show for `COc1ccc(CN2C(=O)CN=C2Nc2cc(C)ccc2C)cc1`?
G9a inh: inconclusive; HP1b chromo inh: 20%; JMJD2A Tudor: -21%; BAZ2B block: inconclusive; Sfp inh: 6%

How did Cc1c(NC(=S)N/N=C/c2ccc(O)cc2)c(=O)n(-c2ccccc2)n1C do in these assays?
G9a inh: 4%; L3MBTL1 inh: -2%; HP1b chromo inh: 33%; JMJD2A Tudor: -18%; BAZ2B block: 4%; Sfp inh: -20%

What do the screens show for `O=[N+]([O-])c1ccc(N2N=C(c3ccco3)CC2c2ccccc2)cc1` (stereo not drawn)?
G9a inh: 7.9µM*; L3MBTL1 inh: -28%; HP1b chromo inh: -15%; JMJD2A Tudor: -28%; BAZ2B block: inconclusive; Sfp inh: 50µM*

How did CCOc1ccc2nc(N3CCCC(C(=O)Nc4ccc(OC)cc4)C3)sc2c1 (stereo not drawn) do in these assays?
G9a inh: 6%[59 µM]; HP1b chromo inh: 44%; JMJD2A Tudor: 8%; BAZ2B block: 6%

How did O=C1COc2cc(S(=O)(=O)CCC(=O)N3CCN(c4cccc(Cl)c4)CC3)c(Cl)cc2N1 do in these assays?
G9a inh: -3%[59 µM]; HP1b chromo inh: 30%; JMJD2A Tudor: -8%; BAZ2B block: -2%

How did COc1ccc(-c2csc3nc(-c4ccc(F)cc4)oc(=O)c23)cc1OC do in these assays?
G9a inh: 2%[59 µM]; HP1b chromo inh: 12%; JMJD2A Tudor: -11%; BAZ2B block: 1%

What do the screens show for `COc1ccc(C)cc1S(=O)(=O)Nc1cccc(-c2ccc(N3CCCCCC3)nn2)c1`?
G9a inh: 10%[0.501 µM]; HP1b chromo inh: 4%; JMJD2A Tudor: 16µM*; BAZ2B block: -13%; Sfp inh: 6%

What do the screens show for `Cc1cccc2cc(C(c3nnnn3C(C)(C)C)N(Cc3ccco3)CC3CCCO3)c(=O)[nH]c12` (stereo not drawn)?
G9a inh: 50µM*; L3MBTL1 inh: inconclusive; HP1b chromo inh: 16µM*; JMJD2A Tudor: 25µM*; BAZ2B block: 50µM*; Sfp inh: 12%
